# The campaign covered roughly 5,500 compounds. About 2,000 (36%) were called active. Inconclusive results (about 18%) are left out. Some of the results follow. A number with no mark means an inactive call. No stated cut-off is given here; in the data, active means normalized growth mostly below about 0.91 (no sharp cut-off); inconclusive means no clear call, values can overlap the other calls; inactive means mostly above about 0.92.
# Experiment: chemical genetic growth profiling, strain panel (AID 1159580);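 further: tested at 20 µM; growth read once vehicle control cultures reached saturation at 30 °C; 1 = growth at the plate median or of vehicle wells; lower values mean less growth of the strain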
# Details: S. cerevisiae deletion strains, growth OD
structure (smiles),measurement,setting,value
C=C1CCC2C(CC2(C)C)C(=C)CC/C1=N\O (stereo not drawn),normalized growth,"locus YAL013W, strain DEP1, active compounds read low",1
same,normalized growth,"locus YAL021C, strain ccr4, active compounds read low",1.04
same,normalized growth,"locus YAL026C, strain drs2, active compounds read low",1.01
same,normalized growth,"locus YAL030W, strain snc1, active compounds read low",1
same,normalized growth,"locus YBL061C, strain skt5, active compounds read low",0.999
same,normalized growth,"locus YBR009C, strain hhf1, active compounds read low",0.99
same,normalized growth,"locus YBR021W, strain FUR4, active compounds read low",0.89
same,normalized growth,"locus YBR023C, strain chs3, active compounds read low",1.01
same,normalized growth,"locus YBR171W, strain sec66, active compounds read low",0.993
same,normalized growth,"locus YBR229C, strain ROT2, active compounds read low",1.02
same,normalized growth,"locus YBR231C, strain swc5, active compounds read low",1.01
same,normalized growth,"locus YBR279W, strain paf1, active compounds read low",1.01
same,normalized growth,"locus YCL011C, strain gbp2, active compounds read low",0.997
same,normalized growth,"locus YCL016C, strain dcc1, active compounds read low",0.994
same,normalized growth,"locus YCL029C, strain bik1, active compounds read low",0.983
same,normalized growth,"locus YCL061C, strain MRC1, active compounds read low",0.992
same,normalized growth,"locus YCL069W, strain vba3, active compounds read low",1.01
same,normalized growth,"locus YCR088W, strain abp1, active compounds read low",1
same,normalized growth,"locus YDL005C, strain med2, active compounds read low",0.994
same,normalized growth,"locus YDL035C, strain GPR1, active compounds read low",0.87
same,normalized growth,"locus YDL040C, strain nat1, active compounds read low",0.998
same,normalized growth,"locus YDL074C, strain BRE1, active compounds read low",0.82
same,normalized growth,"locus YDL101C, strain DUN1, active compounds read low",0.986
same,normalized growth,"locus YDL134C, strain PPH21, active compounds read low",1.01
same,normalized growth,"locus YDL185W, strain tfp1, active compounds read low",0.978
same,normalized growth,"locus YDL192W, strain arf1, active compounds read low",0.884 (active)
same,normalized growth,"locus YDR001C, strain nth1, active compounds read low",1
same,normalized growth,"locus YDR069C, strain doa4, active compounds read low",0.995
same,normalized growth,"locus YDR101C, strain arx1, active compounds read low",0.947
same,normalized growth,"locus YDR137W, strain rgp1, active compounds read low",0.949
same,normalized growth,"locus YDR150W, strain NUM1, active compounds read low",1.03
same,normalized growth,"locus YDR159W, strain sac3, active compounds read low",0.977
same,normalized growth,"locus YDR162C, strain NBP2, active compounds read low",0.735 (active)
same,normalized growth,"locus YDR195W, strain ref2",1.01
same,normalized growth,"locus YDR297W, strain sur2, active compounds read low",1.01
same,normalized growth,"locus YDR318W, strain mcm21, active compounds read low",0.911 (active)
same,normalized growth,"locus YDR334W, strain swr1, active compounds read low",1
same,normalized growth,"locus YDR335W, strain msn5, active compounds read low",1
same,normalized growth,"locus YDR388W, active compounds read low",0.964
same,normalized growth,"locus YDR392W, strain spt3, active compounds read low",0.839
same,normalized growth,"locus YDR502C, strain sam2, active compounds read low",0.927
same,normalized growth,"locus YEL003W, strain gim4, active compounds read low",1
same,normalized growth,"locus YEL037C, strain rad23, active compounds read low",0.993
same,normalized growth,"locus YEL061C, strain CIN8 (second series), active compounds read low",1.01
same,normalized growth,"locus YEL061C, strain CIN8, active compounds read low",1.01
same,normalized growth,"locus YER015W, strain faa2, active compounds read low",1.01
same,normalized growth,"locus YER016W, strain bim1, active compounds read low",1
same,normalized growth,"locus YER110C, active compounds read low",1.02
same,normalized growth,"locus YER111C, strain swi4, active compounds read low",1
same,normalized growth,"locus YER155C, strain BEM2 (second series), active compounds read low",1
same,normalized growth,"locus YER155C, strain BEM2, active compounds read low",0.992
same,normalized growth,"locus YER167W, strain BCK2, active compounds read low",0.915
same,normalized growth,"locus YFR010W, strain ubp6, active compounds read low",1
same,normalized growth,"locus YGL078C, strain dbp3, active compounds read low",0.922 (active)
same,normalized growth,"locus YGL086W, strain mad1, active compounds read low",0.923 (active)
same,normalized growth,"locus YGL167C, strain pmr1, active compounds read low",0.996
same,normalized growth,"locus YGL173C, strain kem1, active compounds read low",1
same,normalized growth,"locus YGL227W, strain vid30, active compounds read low",1
same,normalized growth,"locus YGL240W, strain doc1, active compounds read low",1
same,normalized growth,"locus YGL248W, strain PDE1, active compounds read low",1.02
same,normalized growth,"locus YGL253W, strain hxk2, active compounds read low",1
same,normalized growth,"locus YGR078C, strain PAC10, active compounds read low",0.954
same,normalized growth,"locus YGR135W, strain pre9, active compounds read low",0.924
same,normalized growth,"locus YGR229C, strain SMI1, active compounds read low",0.738 (active)
same,normalized growth,"locus YGR252W, strain gcn5, active compounds read low",0.799
same,normalized growth,"locus YHR013C, strain ard1, active compounds read low",1.04
same,normalized growth,"locus YHR027C, strain rpn1, active compounds read low",0.999
same,normalized growth,"locus YHR030C, strain SLT2, active compounds read low",0.983
same,normalized growth,"locus YHR079C, strain IRE1 (second series), active compounds read low",0.962
same,normalized growth,"locus YHR094C, strain hxt1, active compounds read low",0.998
same,normalized growth,"locus YHR129C, strain ARP1, active compounds read low",0.992
same,normalized growth,"locus YHR142W, strain chs7, active compounds read low",1
same,normalized growth,"locus YHR200W, strain rpn10, active compounds read low",0.971
same,normalized growth,"locus YIL066C, strain RNR3, active compounds read low",0.908
same,normalized growth,"locus YIL073C, strain SPO22, active compounds read low",1.08
same,normalized growth,"locus YIL125W, strain kgd1, active compounds read low",0.993
same,normalized growth,"locus YIR030C, strain dcg1, active compounds read low",0.993
same,normalized growth,"locus YJL092W, strain hpr5, active compounds read low",0.996
same,normalized growth,"locus YJL095W, strain BCK1 (second series), active compounds read low",1
same,normalized growth,"locus YJL095W, strain BCK1, active compounds read low",0.843
same,normalized growth,"locus YJL115W, strain asf1, active compounds read low",0.998
same,normalized growth,"locus YJL129C, strain trk1, active compounds read low",0.994
same,normalized growth,"locus YJL134W, strain LCB3, active compounds read low",1.01
same,normalized growth,"locus YJL154C, strain vps35, active compounds read low",1
same,normalized growth,"locus YJL164C, strain tpk1, active compounds read low",1
same,normalized growth,"locus YJL166W, strain qcr8, active compounds read low",1.01
same,normalized growth,"locus YJL168C, strain set2, active compounds read low",0.998
same,normalized growth,"locus YJL187C, strain SWE1 (second series), active compounds read low",0.973

# — PubChem BioAssay AID1159580 (chemical genetic matrix, 2015)
